Consider 14 compounds from PubChem BioAssay (NCATS).

Experiment [1] can be described thus: qHTS profiling for inhibitors of Plasmodium falciparum (3D7) proliferation (AID 743322).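 Also: infected erythrocytes exposed to compound for 72 h before lysis; 100% = DMSO vehicle wells and 0% = 0.29 µM artemisinin.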 Particulars: P. falciparum 3D7 proliferation; at 28.7 µM (top of the series). Put shortly:
(§1)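 Parasite DNA was quantified by SYBR Green I fluorescence (ex 485, em 535 nm) after overnight lysis in saponin/Triton buffer at room temperature. Cultures at 0.3% parasitemia and 2.5% hematocrit were first exposed to compound for 72 h at 37 C; signals were normalised to artemisinin (0.29 uM) and vehicle wells.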
A general note: qHTS replaces the single test concentration by a dilution series.

Experiment [2] in a line: qHTS profiling for inhibitors of Plasmodium falciparum (DD2) proliferation (AID 743323). The settings on record: lower = more inhibition; at 28.7 µM (top of the series). The gist of the method:
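1536-well qHTS; infected RBCs 0.3% parasitemia/2.5% Hct final; cpd 72 h 37 C 5% CO2; lysis buffer + SYBR Green I, o/n RT dark; FI 485/535; norm. to 0.29 uM artemisinin and DMSO, plate-stack corrected.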

The nature of experiment [3]: qHTS profiling of the MIPE4 collection as inhibitors of Plasmodium falciparum (3D7) proliferation (AID 743344).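 Also: scaled between DMSO vehicle wells and 0.29 µM artemisinin as full inhibition.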 The settings on record: P. falciparum 3D7 in erythrocytes, SYBR Green DNA fluorescence, 72 h; at 28.5 µM (top of the series) unless noted. The gist of the method: as §1
Experiment [4] is described as follows: qHTS profiling of the MIPE4 collection as inhibitors of Plasmodium falciparum (DD2) proliferation (AID 743345). Particulars: P. falciparum Dd2 in erythrocytes, SYBR Green DNA, 72 h; at 28.5 µM (top of the series) unless noted. The gist of the method:
as §1

Experiment [5] is described as follows: qHTS profiling of the MIPE4 collection as inhibitors of Plasmodium falciparum (DD2) proliferation (Rep 2) (AID 743346). Particulars: P. falciparum Dd2 in erythrocytes, SYBR Green DNA, 72 h; at 28.5 µM (top of the series) unless noted. The gist of the method: as §1
Experiment [6] in a line: High-throughput drug toxicity screening in the BPDCN cell line Gen2.2 (AID 1224824).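 Also: cells exposed to compounds for 48 h before reading; 100% = DMSO and 0% = bortezomib.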 Particulars: Gen2.2 BPDCN cells; at 45.8 µM (top of the series) unless noted. Put shortly:
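Readout is ATP luminescence from Gen2.2 cells after two days of drug exposure in serum-containing medium at 37 °C. Values express percent activity, with vehicle defining full signal and 9.2 uM bortezomib defining zero.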

Experiment [7] in a line: qHTS assay for cell viability of HEK293 cells (AID 743288; active = well fitted curve in the direction sought with a large enough effect; an effect the other way counts as inactive or inconclusive; also: nearly all actives have a fitted effect of over 50% in size; also: potency is read from the fitted curve at half-maximal effect; as to max response: % is scaled to controls: 0 for no effect and ±100 for the full control effect). The settings on record: ATP luminescence (CellTiter-Glo), 18 h; max response: stronger effect = lower value. The gist of the method:
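HEK293, 18 h, 37 C, ATP luminescence. Cells at 2,000/well were allowed at least 5 h to settle before dosing; CellTiter-Glo developed 30 min at RT.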

Experiment [8] in a line: qHTS assay for cell viability of the p53RE-bla HCT-116 cell line (AID 743292; active = well fitted curve in the direction sought with a large enough effect; an effect the other way counts as inactive or inconclusive; also: % is scaled to controls: 0 for no effect and ±100 for the full control effect; nearly all actives have a fitted effect of over 55% in size). The gist of the method: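 Intracellular ATP of p53RE-bla HCT-116 cells measured by luciferase luminescence following 16 h compound incubation at 37 C; DMSO-only wells served as vehicle controls.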
Experiment [9] in a line: qHTS profiling of the MIPE4 collection as inhibitors of Plasmodium falciparum (HB3) proliferation (AID 743347).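 Also: plate controls were DMSO vehicle wells for no effect and artemisinin wells for full effect.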 The settings on record: P. falciparum HB3 in erythrocytes, SYBR Green DNA, 72 h; at 28.5 µM (top of the series) unless noted. Put shortly: as §1
Experiment [10] can be described thus: qHTS profiling for inhibitors of Plasmodium falciparum (HB3) proliferation (AID 743324; active = well fitted curve in the direction sought with a large enough effect; an effect the other way counts as inactive or inconclusive;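 also: 100% = DMSO vehicle wells and 0% = artemisinin-treated control wells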). Particulars: Plasmodium falciparum HB3 blood-stage proliferation; at 28.7 µM (top of the series). Put shortly: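 SYBR Green fluorescence (485 ex/535 em) of lysed cultures, incubated overnight at room temperature in the dark, quantifies parasite DNA. Infected erythrocytes at 0.3% parasitemia and 2.5% hematocrit were exposed 72 h; values normalized to DMSO and 0.29 uM artemisinin controls.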

Where “and” joins values, the source holds several entries; their conditions need not be identical. Identical values can stand only once. Results filed as inconclusive are left out. Calls of active or inactive are those of the source. Unless noted, no rule for the calls is given here.

`COc1cc2c(Nc3ccc(Br)cc3F)ncnc2cc1OCC1CCN(C)CC1`: in experiment [1], the remaining parasite growth % (stronger effect = lower value) was -1.51%. The compound further displayed an activity, percent of control in experiment [2] of 3.65%. For the same compound, in experiment [3], the parasite growth, % of DMSO control is 5.79%. Also, the parasite growth remaining, % of DMSO control (lower = more inhibition) in experiment [4] came out at 7.29%. The compound further yielded a parasite growth, % of control (lower = inhibition) in experiment [5] of 12.4%. In addition, the cell viability, % of control (lower = more cytotoxic) in [6] was determined as 3.75%.
`O=C(O)c1cc(=O)[nH]c(=O)[nH]1`: the max response in [7] is -10.9% (inactive). Further, the Potency entry in [8] was “inactive”. The same compound came in with a parasite growth, % of DMSO control in experiment [3] of 101%. Further, the parasite growth remaining, % of DMSO control (lower = more inhibition) in experiment [4] stood at 144%. In experiment [5], this compound yielded a parasite growth, % of control (lower = inhibition) of 89%. Moreover, the growth, % of control in experiment [9] was 107%. In [6], the cell viability, % of control (lower = more cytotoxic) is 184%.
Turning to `CC(=O)Oc1ccccc1C(=O)Nc1ncc([N+](=O)[O-])s1`, in [7], the Potency is 28.2 µM (active). The parasite growth remaining, % of DMSO control (lower = more inhibition) in [4] turned out to be 8.2% [at 57.5 µM]. This compound also gave a parasite growth, % of control (lower = inhibition) in experiment [5] of 7.18% [at 57.5 µM]. The same compound gave a growth, % of control in experiment [9] of 4.58% [at 57.5 µM]. Moreover, the cell viability, % of control (lower = more cytotoxic) in experiment [6] was 73% [at 92.2 µM].
On to `Cc1c(-c2ccc(O)cc2)n(Cc2ccc(OCCN3CCCCCC3)cc2)c2ccc(O)cc12`, for which, in experiment [6], the cell viability, % of control (lower = more cytotoxic) was 158%.
Regarding `CNC(=O)c1cc(Oc2ccc(NC(=O)Nc3ccc(Cl)c(C(F)(F)F)c3)cc2)ccn1`, the remaining parasite growth % (stronger effect = lower value) in [1] was 31.5% and 9.84%. The activity, percent of control in experiment [2] was 29.9% and 20%. The remaining proliferation (% of control), lower = more inhibition in experiment [10] is 3.29% and 1.23%. The parasite growth, % of DMSO control in experiment [3] worked out at 15.4%. Besides, in experiment [4], the parasite growth remaining, % of DMSO control (lower = more inhibition) was 14%. In experiment [5], this compound gave a parasite growth, % of control (lower = inhibition) of 33%. In experiment [9], this compound registered a growth, % of control of 12.2%. Moreover, in experiment [6], the cell viability, % of control (lower = more cytotoxic) came out at 2.89%.
Turning to `CC1(C)[C@H](C(=O)O)N2C(=O)C[C@H]2S1(=O)=O`, the cell viability, % of control (lower = more cytotoxic) in experiment [6] amounted to 240%.
Consider `S=P(N1CC1)(N1CC1)N1CC1`, for which the max response in [7] was -14.8% (inactive). Further, the Potency result in experiment [8] was “inactive”. In [3], this compound had a parasite growth, % of DMSO control of 11.7%. For the same compound, in [4], the parasite growth remaining, % of DMSO control (lower = more inhibition) was 24.7%. In experiment [5], this compound came in with a parasite growth, % of control (lower = inhibition) of 15.4%. The cell viability, % of control (lower = more cytotoxic) in [6] is 92%.
Regarding `CC1=CC(=O)c2ccccc2C1=O`, the remaining parasite growth % (stronger effect = lower value) in [1] came to 0.179%. Also, in [2], the activity, percent of control is 0.841%. For the same compound, in [10], the remaining proliferation (% of control), lower = more inhibition is 4.17%. For the same compound, in experiment [4], the parasite growth remaining, % of DMSO control (lower = more inhibition) came out at 48%. In addition, the parasite growth, % of control (lower = inhibition) in [5] is 10.3%. Moreover, in experiment [9], the growth, % of control was 23.6%. In experiment [6], the cell viability, % of control (lower = more cytotoxic) was determined as 2.97%.
As to `NNC(=O)c1ccncc1`, in [7], the max response is -4% (inactive). The Potency result in experiment [8] is “inactive”. Also, in experiment [4], the parasite growth remaining, % of DMSO control (lower = more inhibition) was 8.99%. This compound also showed a parasite growth, % of control (lower = inhibition) in experiment [5] of 8.5%. The growth, % of control in [9] turned out to be 2.55%. In [6], the cell viability, % of control (lower = more cytotoxic) came to 88.1%.
As to `COc1ccc2cc3[n+](cc2c1OC)CCc1cc2c(cc1-3)OCO2`, the max response in [7] is -16% (inactive). In addition, the Potency result in [8] is “inactive”. Also, the parasite growth remaining, % of DMSO control (lower = more inhibition) in experiment [4] is 6.26%. The parasite growth, % of control (lower = inhibition) in experiment [5] was 13.4%. The growth, % of control in [9] is 4.47%. In addition, in experiment [6], the cell viability, % of control (lower = more cytotoxic) was determined as 19.2%.
For the compound `O=C(N[C@H](CO)[C@H](O)c1ccc([N+](=O)[O-])cc1)C(Cl)Cl`, in experiment [7], the max response was -6.51% (inactive) and -1.46% (inactive). Moreover, the Potency result in experiment [8] is “inactive”. Moreover, the parasite growth remaining, % of DMSO control (lower = more inhibition) in experiment [4] was 100%. In [5], this compound returned a parasite growth, % of control (lower = inhibition) of 83.1%. Further, in experiment [9], the growth, % of control came to 105%. Further, the cell viability, % of control (lower = more cytotoxic) in experiment [6] worked out at 136%.
With `O=C(O)CCn1c2c(c3ccccc31)C[C@H](NS(=O)(=O)c1ccc(F)cc1)CC2`, the cell viability, % of control (lower = more cytotoxic) in [6] worked out at 124%.
For the compound `CC(=O)CC(c1ccccc1)c1c(O)c2ccccc2oc1=O` (centres undefined), the max response in experiment [7] is 0.884% (inactive). In [8], the Potency entry was “inactive”. Moreover, the cell viability, % of control (lower = more cytotoxic) in experiment [6] is 66.7%.
As for `N=C(N)c1ccc(OCCCCCOc2ccc(C(=N)N)cc2)cc1`, in experiment [7], the max response was -23.8% (inactive) and -12.7% (inactive). For the same compound, the Potency entry in experiment [8] is “inactive”. Besides, the parasite growth remaining, % of DMSO control (lower = more inhibition) in [4] turned out to be 6.09%. The compound also registered a parasite growth, % of control (lower = inhibition) in [5] of 15.7%. This compound also yielded a growth, % of control in experiment [9] of 3.03%. The cell viability, % of control (lower = more cytotoxic) in experiment [6] worked out at 272%.
